Measured values taken from PubChem BioAssay AID485364 (National Center for Advancing Translational Sciences (NCATS), 2010).
About 11,000 (3.1%) of roughly 360,000 compounds were called active. Entries that show only a call come without a potency. Inconclusive results (about 4%) are left out. The sample holds actives, similar compounds and a random draw of the others, so the mix is not that of the screen. Calls follow the shape of the dose curve; as a rule, active = well fitted inhibition curve with a large enough effect; inconclusive = small, poorly fitted or top-dose-only effect; inactive = no such curve, though single readings can be large or run the other way.

Each compound was assayed against Schistosoma mansoni thioredoxin glutathione reductase (TGR) (UniProt Q962Y6) (assay: qHTS Assay for the Inhibitors of Schistosoma Mansoni Peroxiredoxins). Settings: purified TGR, DTNB reduction, TNB absorbance 405 nm; series mostly up to 114 µM.
Outline: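 TGR 20 nM + NADPH 100 uM (dispensed conc.), cpd preinc 15 min RT; start with NADPH (500 uM addition) then DTNB (15 mM addition). Kinetic TNB absorbance, 405 nm filter. Four-parameter Hill fit across titration.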
Also: nearly all actives have a fitted effect of over 60% in size.
Potency is read from the fitted curve at half-maximal effect.

SMILES	Potency
NC(=O)c1c(NC(=O)CSc2nnc(-c3ccco3)n2N)sc2c1CCCC2	11.2 µM (active)
O=C(COc1ccc(Cl)cc1)Nc1ccc2c(c1)OCO2	inactive
CN(c1ccccc1)S(=O)(=O)c1ccc(Cl)c(C(=O)OCC(=O)N2CCOCC2)c1	inactive
COc1ccc(Cn2c(C(=O)O)c(CNCc3cccc(OC)c3)c3ccc(C)cc32)cc1	inactive
CC(C)OCCCNC(=O)CNC(=O)c1cccs1	inactive
Cc1cc([N+](=O)[O-])ccc1NCc1cccc([N+](=O)[O-])c1	inactive
COc1cc(-n2c(C)nc3cc(C(=O)NCc4ccco4)ccc32)cc(OC)c1OC	inactive
COCCCn1c(CCC(=O)O)ccc1-c1ccc(F)cc1	44.7 µM (active)
CSc1cccc(NC(=O)CN2C(=O)CCc3cc(S(=O)(=O)N4CCCCC4)ccc32)c1	inactive
Cc1ccc(C2CCN(C(=O)c3cnn(-c4ccccc4Cl)c3C3CCN(C(=O)OC(C)(C)C)CC3)C2)cc1 (stereo not drawn)	inactive
O=C(COC(=O)CCC(=O)c1cccs1)NCc1ccco1	25.1 µM (active)
Cc1ccc2nc(SCC(=O)Nc3cccc4ccccc34)nc(=O)n2c1	inactive
CC(C)C1C2=C(CC(C)(C)CC2=O)ON1c1ccccc1 (stereo not drawn)	28.2 µM (active)
COc1cc(CNCCSc2nnnn2C)ccc1OCc1ccc(Cl)cc1Cl	inactive
COC(=O)c1ccc(NC(=O)c2cc(S(=O)(=O)N3CCC(C)CC3)cn2C)cc1	inactive
COc1cc(C2C(C(=O)c3ccco3)=C(O)C(=O)N2c2cc(C)on2)ccc1OCc1ccccc1 (stereo not drawn)	inactive
CCC(C)Nc1oc(-c2ccc(COc3ccc(Cl)cc3)o2)nc1C#N (stereo not drawn)	inactive
CCN(Cc1ccccc1)Cc1c(O)ccc2c(=O)c(-c3ccc(Cl)cc3Cl)coc12	inactive
CNc1ccc(NC(C)=O)cc1[N+](=O)[O-]	inactive
Cc1ccc2sc(N(CCN(C)C)C(=O)/C=C/c3cccs3)nc2c1C	inactive
COc1ccc(C2CC(c3cccs3)=NN2c2nc(C)c(C(C)=O)s2)cc1OC (stereo not drawn)	inactive

SMILES	Potency
COc1ccc(NS(=O)(=O)c2cc3c4c(c2)CC(=O)N4CCC3)cc1Cl	inactive
COc1cccc(CNC(=O)C(NS(=O)(=O)c2ccc3nc(C)sc3c2)C(C)C)c1 (stereo not drawn)	inactive
O=[N+]([O-])c1ccc(N=Cc2c(O)ccc3ccccc23)cc1	22.4 µM (active)
CCc1ccc(NC(=O)CSc2nnc(-c3cnccn3)n2Cc2ccco2)cc1	39.8 µM (active)
Cc1ccc(C)c(N2C(=O)N(Cc3c(F)cccc3Cl)c3ccccc3S2(=O)=O)c1	inactive
O=C(CCNC(=O)c1ccc(Br)cc1)NCC(c1ccco1)N1CCCCC1 (stereo not drawn)	inactive
Cc1ccccc1C(=O)Nc1sc2c(c1C(=O)N1CCC(C)CC1)CCCC2	inactive
CCOC(=O)c1c(NC(=O)CSc2nnc(CN3CCOCC3)n2C)sc2c1CCCC2	inactive
CC(=O)c1ccc(-c2nnc(CCC(=O)N(C)Cc3cnc4ccccn34)o2)s1	inactive
CCc1cc2c(cc3c(=O)n(CC(=O)NCc4cccc(Cl)c4)nc(CC)n32)s1	inactive
COc1cccc2sc(N(CCCN(C)C)C(=O)CCS(=O)(=O)c3ccccc3)nc12	2 µM (active)
CCOC(=O)c1ccc(NC(=O)Cn2c(=O)cc(C)c3c(C)nn(-c4cccc(F)c4)c32)cc1	inactive
COc1ccc(S(=O)(=O)NC(CC(=O)NCc2ccccc2OC)c2ccco2)cc1 (stereo not drawn)	inactive
CNC(=O)NC(=O)CSc1nnc(-c2ccc(F)cc2)n1CC1CCCO1 (stereo not drawn)	inactive
CCOc1cccc(CC(=O)N2CCc3c([nH]c4ccccc34)C2c2ccc(OC)cc2)c1OCC (stereo not drawn)	inactive
O=C(COc1ccccc1F)Nc1ccc(C(=O)OCc2cc(=O)n3nc(C4CC4)sc3n2)cc1	inactive
COc1ccc(OC)c(CNC(=O)CN2C(=O)CCn3nc(-c4cn(C)c5ccccc45)cc32)c1	inactive
CCOc1ccc(C(=O)/C=C/c2cn(CC(O)CN3CCCCCC3)c3ccccc23)cc1 (stereo not drawn)	inactive
COc1cccc(C2C(C(=O)Nc3ccc(C)cc3C)=C(C)Nc3c(C(=O)Nc4ccccc4)cnn32)c1 (stereo not drawn)	inactive
Cc1ccc(S(=O)(=O)c2nc(-c3ccco3)oc2SCC(=O)Nc2ccc(F)cc2)cc1	inactive
COc1ccc(-c2nc(CN3CCN(c4ncccn4)CC3)c(C)o2)cc1C	inactive

SMILES	Potency
COC(=O)CNC(c1ccccc1Cl)c1cc(Br)ccc1NC(=O)CCN1CCOCC1 (stereo not drawn)	25.1 µM (active)
CCN(CC)CCN1C(=O)C(=O)/C(=C(/O)c2ccc(OC)c(OC)c2)C1c1ccccn1 (stereo not drawn)	inactive
COc1ccc(CCNC(=O)Cn2c(=O)cc(C(F)(F)F)c3c(C)nn(C)c32)c(OC)c1	inactive
COc1ccc(C(=O)N2CCC(c3nc4ccccc4o3)CC2)cc1	inactive
O=C(CCC(=O)N1CC2CCCN2c2ccccc21)NCc1ccccc1Cl (stereo not drawn)	inactive
Cc1ccc(C2c3[nH]c4ccccc4c3CCN2C(=O)c2cccc(C)c2)cc1 (stereo not drawn)	inactive
O=C(/C=C/NNC(=O)c1cccc(Br)c1)c1ccccc1	inactive
O=C(CCS(=O)(=O)c1cc(Br)cc2c1N(C(=O)C1CC1)CC2)Nc1ccc(Br)cc1F	inactive
O=S(=O)(Nc1ccc2nc(-c3ccco3)[nH]c2c1)c1ccccc1	10 µM (active)
Cc1cc(Cl)ccc1N1C(=O)CC(SCCC(=O)O)C1=O (stereo not drawn)	39.8 µM (active)
CCOc1ccc(CCNC(=O)c2cc3c(=O)n(C)c4ccccc4c3n2C)cc1	inactive
COc1ccc2c(CNCCc3ccccc3C)c(C(=O)O)n(Cc3ccccc3C)c2c1	inactive
CCOc1ccc(N(CC)S(=O)(=O)N2CCCC(C(=O)NCc3ccc(Cl)cc3)C2)cc1 (stereo not drawn)	inactive
Cc1ccc(S(=O)(=O)N2CCN(S(=O)(=O)N3CCOCC3)CC2)cc1	inactive
CCOc1cccc(/C=N/N2C(=O)CSC2=S)c1O	3.55 µM (active)
O=C(Cc1ccc(-c2ccccc2)cc1)NC(c1ccccc1)c1ccccc1	inactive
COc1ccc(NC(=O)CSc2ccc(-c3ccco3)nn2)c(OC)c1	20 µM (active)
O=[N+]([O-])c1ccc(N/N=C2/CCCCC2c2ccccn2)c([N+](=O)[O-])c1 (stereo not drawn)	8.91 µM (active)
CCc1ccccc1NC(=O)c1ccc(F)c(S(=O)(=O)NC2CCCCCC2)c1	inactive
COc1ccc(CCN=C2SCC(=O)N2Cc2ccccc2)cc1OC	inactive
COC(=O)c1ccc(COc2ccc(C#N)cc2)o1	inactive
